Reference: PubChem BioAssay (NCATS)
Inconclusive results are not listed. Values without a mark were called inactive. The source made the active and inactive calls. The call rests on the fitted dose curve; in most records, active means well fitted inhibition curve with a large enough effect; inconclusive means small, poorly fitted or top-dose-only effect; inactive means flat fitted curve, though single readings scatter.

Experiment: P-glycoprotein substrates identified in KB-8-5-11 adenocarcinoma cell line, qHTS therapeutic library screen (AID 1346987); further: nearly all actives have a fitted effect of over 65% in size
Conditions: KB-8-5-11 (P-gp overexpressing) viability, CellTiter-Glo, 72 h; series mostly up to 44.5 µM; activity change, negative = cytotoxicity: at the top concentration
Outline: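 KB-8-5-11, a colchicine-selected P-gp-overexpressing KB-3-1 subline, was grown without colchicine for the assay. Cells were seeded at 500 cells/well, dosed in concentration-response and incubated 72 h at 37 degree C, 5% CO2. Viability was read by CellTiter-Glo luminescence.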
On the % scale 0 is the no-effect control and ±100 the full control effect; potency means the concentration at half of the fitted maximal effect.

Row | SMILES | activity change, negative = cytotoxicity | outcome | Potency
1 | C=CCC1(C(C)CCC)C(=O)N=C(S)NC1=O (centres undefined) | -4.48% |  | 
2 | COc1ccc(OC)c([C@@H](O)[C@H](C)N)c1 | 5.55% |  | 
3 | CCNC1(c2cccs2)CCCCC1=O (centres undefined) | 1.87% [at 17.3 µM] |  | 
4 | CN1[C@H]2C[C@H](OC(=O)[C@H](CO)c3ccccc3)C[C@@H]1[C@@H](O)C2 | 2.69% |  | 
5 | C[C@@](O)(COc1ccc(C#N)cc1)C(=O)Nc1ccc(C#N)c(C(F)(F)F)c1 | -4.82% |  | 
6 | OCCCCC#Cc1cncc(OC[C@@H]2CCN2)c1 | 1.45% |  | 
7 | CCN1C[C@]2(OC(=O)c3ccccc3NC(C)=O)CC[C@H](OC)[C@@]34[C@@H]2C[C@@H]([C@@H]13)[C@@]1(O)C[C@H](OC)[C@H]2C[C@@H]4[C@]1(O)[C@H]2OC | 5.02% |  | 
8 | COc1c(C(C)C)cc2c(c1O)[C@@]1(C(=O)O)CCCC(C)(C)C1CC2 (some centres undefined) | -25% |  | 
9 | CC(C)C1(OO)C=C2C(=O)CC3C(C)(C(=O)O)CCCC3(C)C2CC1 (centres undefined) | 6.94% |  | 
10 | Clc1ccc(OCC2=NCCN2)cc1Cl | 6.64% |  | 
11 | O=C(CS(=O)C(c1ccccc1)c1ccccc1)NO (centres undefined) | -11.4% |  | 
12 | CC(N)Cc1c[nH]c2ccccc12 (centres undefined) |  | inactive | 
13 | CO[C@H]1[C@@H](O)C[C@H](O[C@H]2[C@@H](O)C[C@H](O[C@H]3[C@@H](O)C[C@H](O[C@H]4CC[C@@]5(C)[C@H](CC[C@@H]6[C@@H]5C[C@@H](O)[C@]5(C)[C@@H](C7=CC(=O)OC7)CC[C@]65O)C4)O[C@@H]3C)O[C@@H]2C)O[C@@H]1C |  |  | 0.259 µM (active)
14 | c1ccc(C2(N3CCCC3)CCCCC2)cc1 | -14.9% |  | 
15 | O=C1C[C@@H]2OCC=C3CN4CC[C@]56c7ccccc7N1[C@H]5[C@H]2[C@H]3C[C@H]46 |  |  | inactive
16 | CCNCC(O)c1cccc(O)c1 (centres undefined) | -20% [at 17.3 µM] |  | 
17 | C=C(CO)C(=O)O[C@H]1C/C(C)=C/CC/C(CO)=C/[C@H]2OC(=O)C(=C)[C@H]12 | 3.99% |  | 
18 | CN(C(=O)Cc1ccccc1)C(CN1CCCC1)c1ccccc1 (centres undefined) | -10.6% |  | 
19 | NCC[C@H](O)C(=O)N[C@@H]1C[C@H](N)[C@@H](O[C@H]2O[C@H](CN)[C@@H](O)[C@H](O)[C@H]2N)[C@H](O[C@@H]2O[C@H](CO)[C@@H](O)[C@H]2O)[C@H]1O | 12.8% [at 17.3 µM] |  | 
20 | [O]=[Cd] | -20% |  | 

Row | SMILES | activity change, negative = cytotoxicity | outcome | Potency
21 | COC(=O)N1CCN(C(=O)Cc2ccc(Cl)c(Cl)c2)[C@@H](CN2CCCC2)C1 | -10.6% |  | 
22 | O=S(=O)(O)c1cc(O)ccc1O | -1.39% [at 17.3 µM] |  | 
23 | C=CCN1CC[C@]23c4c5ccc(O)c4O[C@H]2[C@@H](O)C=C[C@H]3[C@H]1C5 | -0.996% |  | 
24 | FC(F)OC(F)(F)C(F)Cl (centres undefined) | -1.13% |  | 
25 | CC(=O)OO | -9.37% |  | 
26 | CC1C/C=C/C(O)C(O)CC/C=C/c2cc(O)cc(O)c2C(=O)O1 (centres undefined) | -10.9% |  | 
27 | CN[C@H]1[C@H](O)[C@H](O[C@@H]2[C@@H](O)[C@H](O[C@H]3O[C@H]([C@H](C)O)[C@@H](O)[C@H](O)[C@H]3N)[C@@H](N)C[C@H]2N)OC[C@@]1(C)O |  | inactive | 
28 | CC(=O)O[C@H]1C[C@@H](OC(C)=O)C(C)(C)C2C[C@@H](O)[C@]3(C)C(CC[C@@]4(C)[C@H](C5=CC(=O)OC5O)C[C@H]5O[C@]543)[C@]21C (some centres undefined) |  | inactive [at 17.3 µM] | 
29 | CNC1(c2ccccc2Cl)CCCCC1=O (centres undefined) |  |  | inactive
30 | C=C1[C@@H]2CC[C@@]3(C)[C@H](c4ccoc4)OC(=O)C[C@]13O[C@H]1CC(=O)C(C)(C)[C@H](C(OC(C)=O)C(=O)OC)[C@]12C (some centres undefined) | 8.74% [at 17.3 µM] |  | 
31 | O=C(NCNC(=O)NC1C(=O)NC(=O)N1CO)NC1C(=O)NC(=O)N1CO (centres undefined) | 12.7% |  | 
32 | C[C@]12CC[C@H]3[C@@H]([C@H](O)CC4=CC(=O)CC[C@@]43C)[C@@H]1CC[C@@H]2O | -6.77% |  | 
33 | C[C@]12CCC(=O)C[C@@H]1CC[C@@H]1[C@@H]2CC[C@]2(C)[C@@H](O)CC[C@@H]12 |  |  | 8.2 µM (active)
34 | CCC(N)Cc1c[nH]c2ccccc12 (centres undefined) |  |  | inactive
35 | O=[N+]([O-])C(Br)(CO)CO | 0.958% |  | 
36 | c1cc2c(c(NC3=NCCN3)c1)CCCC2 | -23.2% |  | 
37 | Oc1cccc[c]1[Hg][Cl] |  |  | 5.17 µM (active)
38 | [H+].[H+].[Hg+2].[O-]B([O-])[O-].[c-]1ccccc1 |  |  | 1.3 µM (active)
39 | COC(=O)C1(C)CCC(O)C2(C)c3c(O)cc(C(C)C)cc3C(O)C(OC(C)=O)C12 (centres undefined) |  | inactive [at 17.3 µM] | 
